Measured values published in paper PMC6664820, “Novel natural and synthetic inhibitors of solute carriers SGLT1 and SGLT2” (Pharmacology Research & Perspectives, 2019).
Among all 1,900 compounds or so, about 40 (2%) showed an effect of 50% or more. The entries come from a sample that favours strong results as a whole.

target: human SGLT1 (hSGLT1) (human, UniProt P13866); assay: primary screen, percent of control activity; higher = less effect of the substance; set-up: single well; conditions: 50 µM
Experimental: Two days before the assay, CHO‐wild type and CHO‐hSGLT1 cells were seeded in maintenance medium at 25 000 cells/well in clear‐bottom black 96‐well cell culture plates. Before the assay, cells were washed 3 times with 150 μL/well D‐glucose free DMEM with 0.3% (w/v) BSA. Library compounds at 50 μmol/L (singlicate) prepared in D‐glucose free DMEM with 160 μmol/L 1‐NBD‐glucose and 0.3% (w/v) BSA and negative controls (triplicate) were added at 100 μL/well and placed in a humidified incubator at 37°C with 5% CO2 for 90 minutes. Next, cells were washed 3 times with DMEM with 0.3% (w/v) BSA (150 μL/well). Care was taken to remove all medium after the last wash. Finally, 1‐NBD‐glucose was extracted from the cells by adding 10 μL/well isopropanol and orbital shaking for 5 minutes at 600 rpm, followed by incubation in the dark for 30 minutes. Fluorescence was measured on a Tecan Infinite M200 Microplate Reader (Tecan, Männedorf, Switzerland) with excitation at 445 nm and emission at 525 nm. The amount of 1‐NBD‐glucose taken up by the CHO‐wild type or CHO‐hSGLT1 cells in the presence or absence of test compounds was interpolated from 1‐NBD‐glucose calibration standards. The background uptake by CHO‐wild type was subtracted from the uptake by CHO‐hSGLT1. Background corrected uptake with test compound was expressed as a percentage of corrected uptake without test compound.

human SGLT1 (hSGLT1), sequence (P13866 whole entry, looked up): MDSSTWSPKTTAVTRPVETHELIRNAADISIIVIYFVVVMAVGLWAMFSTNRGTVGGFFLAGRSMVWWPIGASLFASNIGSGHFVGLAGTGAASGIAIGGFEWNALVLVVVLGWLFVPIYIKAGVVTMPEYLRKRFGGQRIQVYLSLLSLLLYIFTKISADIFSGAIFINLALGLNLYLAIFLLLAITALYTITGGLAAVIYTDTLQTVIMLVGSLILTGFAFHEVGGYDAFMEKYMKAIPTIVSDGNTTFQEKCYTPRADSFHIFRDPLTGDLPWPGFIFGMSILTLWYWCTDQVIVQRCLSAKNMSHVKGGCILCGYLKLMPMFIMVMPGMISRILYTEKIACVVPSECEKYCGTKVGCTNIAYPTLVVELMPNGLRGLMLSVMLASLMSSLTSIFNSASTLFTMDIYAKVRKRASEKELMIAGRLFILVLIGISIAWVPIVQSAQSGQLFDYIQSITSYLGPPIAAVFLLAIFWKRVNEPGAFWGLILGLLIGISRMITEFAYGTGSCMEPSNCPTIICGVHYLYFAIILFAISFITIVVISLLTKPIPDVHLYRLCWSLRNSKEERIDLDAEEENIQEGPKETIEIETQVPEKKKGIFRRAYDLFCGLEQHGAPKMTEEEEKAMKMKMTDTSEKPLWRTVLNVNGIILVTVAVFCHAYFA

Compound | NORMALIZED SGLT1 ACTIVITY (%)
CCOP(=S)(OCC)Oc1ccc2c(C)c(Cl)c(=O)oc2c1 | 118
CNC[C@@H](O)c1ccc(O)c(O)c1.O=C(O)C(O)C(O)C(=O)O | 105
COc1ccc(/C=C/c2cc(O)cc(O)c2)cc1 | 198
COc1cc(-c2coc3cc(O[C@@H]4O[C@H](CO)[C@@H](O)[C@H](O)[C@H]4O)c(OC)c(O)c3c2=O)cc(O)c1OC | 111
CC(=O)O[C@@H]1CC2C(C)(C)C(=O)C3OC3[C@]2(C)C2CC[C@@]3(C)[C@H](c4ccoc4)OC(=O)C4OC43[C@@]21C (stereo partly drawn) | 138
O=C(/C=C/C=C/c1ccc2c(c1)OCO2)N1CCCCC1 | 87
Cl.Cl.O=C(O)COCCN1CCN(C(c2ccccc2)c2ccc(Cl)cc2)CC1 (stereo not drawn) | 141
CC(CN1c2ccccc2Sc2ccccc21)N(C)C.Cl (stereo not drawn) | 87
COc1ccc2cc([C@H](C)CO)ccc2c1 | 111
CCOP(=S)(OCC)Oc1cc(C)nc(C(C)C)n1 | 107
Cl.OC(CCN1CCCCC1)(c1ccccc1)C1CCCCC1 (stereo not drawn) | 69
O=C1CCCC2C3CC(CN12)[C@@H]1CCCCN1C3.[O-][Cl+3]([O-])([O-])O (stereo partly drawn) | 97
Clc1ccc(C(c2ccc(Cl)cc2)C(Cl)(Cl)Cl)cc1 | 86
CC(C)=CCOc1c2occc2cc2ccc(=O)oc12 | 161
CCC[C@@H]1CCCCN1 | 85
COc1ccc2c(=O)cc(-c3ccccc3OC)oc2c1 | 139
CCCCC1C(=O)N(c2ccccc2)N(c2ccc(O)cc2)C1=O (stereo not drawn) | 109
OCCN1CCN(CCCN2c3ccccc3Sc3ccc(Cl)cc32)CC1 | 17
CC(=O)Oc1ccccc1C(=O)O | 112
CN(C)CCC=C1c2ccccc2C=Cc2ccccc21.Cl | 50
N#Cc1ccc2c(c1)N(CCCN1CCC(O)CC1)c1ccccc1S2 | 75
ClC1=C(Cl)C2(Cl)C3C4CC(C5OC45)C3C1(Cl)C2(Cl)Cl (stereo not drawn) | 136
O=C(O)c1cc2cc(Cl)ccc2[nH]1 | 238

Compound | NORMALIZED SGLT1 ACTIVITY (%)
CC(C)CCCC(C)[C@H]1CCC2C3C(=O)C=C4C[C@@H](O)CC[C@]4(C)C3CC[C@@]21C (stereo partly drawn) | 95
Cn1nnnc1SCC1=C(C(=O)[O-])N2C(=O)C(NC(=O)C(O)c3ccccc3)C2SC1.[Na+] (stereo not drawn) | 150
COc1cc(/C=C/C(=O)O)ccc1O | 147
CN[C@@H](C)[C@@H](O)c1ccccc1.Cl | 120
COC(=O)c1c(OC)cc2c(c1C)Oc1c(Cl)c(O)c(Cl)c(C)c1C(=O)O2 | 520
COc1cc(OC)c(OC)cc1C=O | 189
CN1CCN(CC/C=C2/c3ccccc3Sc3ccc(S(=O)(=O)N(C)C)cc32)CC1 | 116
COc1ccc2c(c1)[C@@]1(C)CC[C@@H](O)C[C@@H]1CC2 | 116
O=S(=O)(O)O.Oc1cccc2cccnc12 | 127
CCCCCCCCCCCCCCCC[N+](C)(C)C.[Br-] | 19
Cc1cc(O)c2c(c1)C(=O)c1cc(O)cc(O)c1C2=O | 118
Oc1ccc(Cl)c2cccnc12 | 208
C[N+](C)(C)CCO.[Cl-] | 97
CCOP(=S)(OCC)Oc1nc(Cl)c(Cl)cc1Cl | 35
COc1ccc(C[C@H](N)C(=O)N[C@@H]2[C@@H](CO)OC(n3cnc4c(N(C)C)ncnc43)[C@@H]2O)cc1.Cl.Cl (stereo partly drawn) | 116
CC(=O)Oc1cc2c(c(C)c1OC(C)=O)CC1OC13[C@@]2(C)CC[C@@]1(C)C2C[C@](C)(C(=O)O)CC[C@]2(C)CC[C@]31C (stereo partly drawn) | 204
C[C@@H]1C(=O)O[C@H]2[C@H]1CC[C@@]1(C)C=CC(=O)[C@@]3(C)O[C@@]213 | 96
CCCCC(CC)CNC(=N)NC(=N)NCCCCCCNC(=N)NC(=N)NCC(CC)CCCC.Cl.Cl (stereo not drawn) | 36
CN(C)CCCN1c2ccccc2Sc2ccc(Cl)cc21 | 60
CCN1CCCC(OC(=O)C(c2ccccc2)c2ccccc2)C1.Cl (stereo not drawn) | 90
Cc1cccc(C)c1NC(=O)C1CCCCN1C.Cl (stereo not drawn) | 83
COc1ccc(C(=O)c2ccccc2)c(O)c1 | 26
